{
  "source": "PubChem BioAssay AID488857",
  "about": "(Sanford-Burnham Center for Chemical Genomics, 2010)",
  "note": "In all, about 1,400 compounds went through this assay and about 560 (40%) were called active. The set was probably picked from earlier hits. Some of the results follow. A number with no mark means an inactive call.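 Rule for the calls: active = mean inhibition over duplicate tests at 10 µM above 50%; inactive = the rest.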",
  "data": [
    {"assay": "ASC/caspase-1 reporter retest in S. cerevisiae at one dose, specificity check for NALP1 project (AID 488857)", "conditions": "S. cerevisiae ASC/Caspase-1, beta-galactosidase luminescence, 24 h; at 10 µM; active compounds read high", "values": [
      {"smiles": "O=C(c1cccc([N+](=O)[O-])c1)n1nc(-c2ccccc2)nc1NCc1ccccc1", "inhibition": "49.2%"},
      {"smiles": "CCN(CC)S(=O)(=O)c1ccc(NS(=O)(=O)c2cccs2)cc1", "inhibition": "29.6%"},
      {"smiles": "Cc1ccc(C(=O)/C=C\\C(=O)c2ccc(C)cc2)cc1", "inhibition": "44.1%"},
      {"smiles": "O=C(NC(=S)Nc1cccnc1)c1cc2ccccc2o1", "inhibition": "69.7% (active)"},
      {"smiles": "N#CCc1c(C#N)c(N)nc(N2CCN(Cc3ccc4c(c3)OCO4)CC2)c1C#N", "inhibition": "37.5%"},
      {"smiles": "COc1cccc(F)c1C(C[N+](=O)[O-])c1c(N)n(C)c(=O)n(C)c1=O", "note": "(stereo not drawn)", "inhibition": "97.7% (active)"},
      {"smiles": "CCc1ccc(S(=O)(=O)/N=C2/C=C(Sc3ncn[nH]3)C(=O)c3ccccc32)cc1", "inhibition": "96% (active)"},
      {"smiles": "CC(C)Oc1ccc(Cc2cnc(N)nc2N)cc1", "inhibition": "48%"},
      {"smiles": "COc1ccc(-c2nc3c(c(=O)[nH]c(=O)n3Cc3ccccc3)n2C)cc1", "inhibition": "41%"},
      {"smiles": "Cc1ccc(NC(=O)N2CCc3ccccc3C2)cc1", "inhibition": "69.2% (active)"},
      {"smiles": "CCOc1ccc(/C=C/C(=O)c2ccccc2)cc1OC", "inhibition": "55.5% (active)"},
      {"smiles": "O=C1NC(c2ccccc2)Nc2c1sc(=S)n2-c1ccccc1", "note": "(stereo not drawn)", "inhibition": "32.5%"},
      {"smiles": "Cc1nc(N)sc1N=Nc1ccc(Br)cc1", "inhibition": "68.5% (active)"},
      {"smiles": "O=[N+]([O-])c1cc(S(=O)(=O)N2CCCCCC2)ccc1F", "inhibition": "86.2% (active)"},
      {"smiles": "O=C(CC(O)(C(F)(F)F)C(F)(F)F)Nc1ccc(Cl)c(Cl)c1", "inhibition": "97% (active)"},
      {"smiles": "CS(=O)(=O)n1nc(-c2ccc(Cl)cc2)nc1SCc1ccccc1", "inhibition": "48%"},
      {"smiles": "CCCCC(C(=O)NC1CCCC1)N(Cc1ccco1)C(=O)Cn1nnc(-c2ccc(F)cc2)n1", "note": "(stereo not drawn)", "inhibition": "31.1%"},
      {"smiles": "CN1CCN(S(=O)(=O)c2ccc(NC(=S)NC(=O)C(C)(C)C)cc2)CC1", "inhibition": "31.6%"},
      {"smiles": "Cc1cccc(C)c1OCCNC(=O)CCC(=O)c1ccccc1", "inhibition": "31.6%"},
      {"smiles": "O=C(NNC(=O)c1ccc(-c2ccccc2)cc1)Nc1ccc(F)cc1F", "inhibition": "42.6%"},
      {"smiles": "CCOC(=O)Nc1cccc(Nc2ccccc2)c1", "inhibition": "59.8% (active)"},
      {"smiles": "N#CC(C#N)=C(Nc1ccc(F)cc1)SCc1cccc(Br)c1", "inhibition": "83.2% (active)"},
      {"smiles": "Cc1ccc(/C(N)=N/OC(=O)c2cccs2)cc1", "inhibition": "69.2% (active)"},
      {"smiles": "Cc1cccc(Oc2nc(CN3CCOCC3)nc3sc4c(c23)CCCC4)c1", "inhibition": "75.2% (active)"},
      {"smiles": "COn1c2c(c3c4nonc4ccc31)CCCC2", "inhibition": "31.4%"},
      {"smiles": "O=C(COC(=O)CCC1CCCCC1)Nc1ccc(OC(F)F)cc1", "inhibition": "23.5%"},
      {"smiles": "COc1ccc2[nH]c3c(C)c4ccncc4c(C)c3c2c1", "inhibition": "98.8% (active)"},
      {"smiles": "O=S(=O)(CC(CN1CCCC1)N1CCCC1)c1ccc2ccccc2c1", "note": "(stereo not drawn)", "inhibition": "30.2%"},
      {"smiles": "CSc1nnc(-c2cc3c(s2)-c2ccccc2CC3)o1", "inhibition": "46.8%"},
      {"smiles": "Cc1ccn2cc(-c3ccc(NC(=O)c4ccco4)cc3)nc2c1", "inhibition": "86.5% (active)"},
      {"smiles": "COc1ccc(C)cc1NC(=O)c1ccc(OC(F)F)cc1", "inhibition": "66.2% (active)"},
      {"smiles": "CNc1ccc(/C=C/C(=O)c2ccc3c(c2)OCCO3)cc1[N+](=O)[O-]", "inhibition": "66.7% (active)"},
      {"smiles": "COc1ccc(CCN(C)C2CC(=O)N(c3ccccc3)C2=O)cc1OC", "note": "(stereo not drawn)", "inhibition": "51% (active)"},
      {"smiles": "Cc1ccc(NC(=O)c2cccc(S(=O)(=O)N(C)c3ccccc3)c2)cc1S(=O)(=O)N1CCOCC1", "inhibition": "36.1%"},
      {"smiles": "O=C(CCN1CCc2ccccc2C(c2ccccc2)C1)c1ccc2c(c1)OCCO2", "note": "(stereo not drawn)", "inhibition": "24.4%"},
      {"smiles": "COc1ccc(/C=N\\NC(=O)c2cc(OCC(F)(F)F)ccc2OCC(F)(F)F)cc1", "inhibition": "27.6%"},
      {"smiles": "COc1ccc(S(=O)(=O)N2CCOC2CNC(=O)C(=O)NCCCN2CCOCC2)cc1C", "note": "(stereo not drawn)", "inhibition": "28.6%"},
      {"smiles": "O=C(Nc1cccc(F)c1)c1ccc(CSc2ccccc2)o1", "inhibition": "37.5%"},
      {"smiles": "CC1=C(C)/C(=N\\OS(=O)(=O)c2ccc(C)cc2)C=CC1=O", "inhibition": "92.7% (active)"},
      {"smiles": "CC(C)NC(=O)c1ccc(COCC(F)(F)F)cc1", "inhibition": "36.5%"},
      {"smiles": "O=C1S/C(=C\\c2ccc(N3CCOCC3)o2)C(=O)N1c1ccccc1", "inhibition": "56.8% (active)"},
      {"smiles": "CC(=O)n1cc(-c2ccncc2)c2ccccc21", "inhibition": "52.4% (active)"},
      {"smiles": "CC(C)CN=C(NS(=O)(=O)c1ccccc1)C(Cl)(Cl)Cl", "inhibition": "51.1% (active)"},
      {"smiles": "O=c1[nH][nH]c(-c2ccccc2O)c1C(C[N+](=O)[O-])c1ccc(Cl)cc1Cl", "note": "(stereo not drawn)", "inhibition": "42.1%"},
      {"smiles": "Cc1nc(C)c(/C(O)=C/c2nc3ccccc3oc2=O)s1", "inhibition": "44%"},
      {"smiles": "S=c1[nH]nc(-c2ccco2)n1/N=C/c1cccc(Cl)c1Cl", "inhibition": "65.7% (active)"},
      {"smiles": "CN(CC(=O)NC(=O)NCc1ccccc1)Cc1cccc(Cl)c1Cl", "inhibition": "43.1%"},
      {"smiles": "O=C(NCCCN1CCc2ccccc2C1)Nc1ccc(Br)cc1", "inhibition": "43.3%"},
      {"smiles": "CC(=O)C1=C(O)C(=O)N(CCC(=O)O)C1c1ccc(Cl)cc1Cl", "note": "(stereo not drawn)", "inhibition": "35.7%"},
      {"smiles": "CCCNC(=O)c1nnsc1S(=O)c1ccc(Cl)cc1", "note": "(stereo not drawn)", "inhibition": "96.7% (active)"},
      {"smiles": "COc1ccc(CNc2nc(C)c([N+](=O)[O-])c(C)c2C#N)cc1", "inhibition": "45.5%"},
      {"smiles": "COCCCNCCOc1ccc(C(C)(C)c2ccccc2)cc1", "inhibition": "64.7% (active)"},
      {"smiles": "COC(=O)Nc1nc(C)c(C(=O)c2ccccc2)s1", "inhibition": "47.8%"},
      {"smiles": "CCOC(=O)c1nn(-c2ccc(C)cc2)cc1C(=O)c1ccccc1", "inhibition": "64.8% (active)"},
      {"smiles": "Cc1cccc(NC2=C(Cl)C(=O)OC2NC(=O)c2ccccc2)c1", "note": "(stereo not drawn)", "inhibition": "23.1%"},
      {"smiles": "COc1cc(Br)cc(C=Nc2cccc(C(F)(F)F)c2)c1O", "inhibition": "30%"},
      {"smiles": "CCOC(=O)c1[nH]c2ccc(Br)cc2c1NC(=O)CCN1CCC(C)CC1", "inhibition": "40%"},
      {"smiles": "C#CCOc1c(Br)cc(/C=N/O)cc1OCC", "inhibition": "17.9%"},
      {"smiles": "Clc1ccc(OCCN2CCCCC2)cc1Cl", "inhibition": "57.7% (active)"},
      {"smiles": "CC(C)(C)n1nc(-c2ccc(F)cc2)c2c(N)ncnc21", "inhibition": "97.5% (active)"},
      {"smiles": "Cc1[nH]n(-c2ccccc2)c(=O)c1C(C[N+](=O)[O-])c1ccc(Br)cc1", "note": "(stereo not drawn)", "inhibition": "79% (active)"},
      {"smiles": "O=C(c1ccc(F)cc1)c1cn(Cc2ccc(F)cc2)c2cc3c(cc2c1=O)OCCO3", "inhibition": "44.1%"},
      {"smiles": "CCCN1CCN(CCCNC(=O)CCNC(=O)Cn2ccc3ccccc3c2=O)CC1", "inhibition": "35.4%"}
    ]}
  ]
}
